Assay outcomes: PubChem BioAssay, National Center for Advancing Translational Sciences (NCATS)
Many of the other results were omitted from the sample, so hits are more common in it than they were.
AMA1 RON2 block – inhibitors of Plasmodium falciparum AMA1-RON2 interaction. AlphaScreen AMA1-biotinylated RON2 peptide binding. Potency, µM (series often up to 58.2 µM), actives largely listed as inhibitors. hit rate 0.2% among 360,000; active = well fitted inhibition curve with a large enough effect; inconclusive = small, poorly fitted or top-dose-only effect; inactive = no such curve, though single readings can be large or run the other way; also: nearly all actives have a fitted effect of over 45% in size
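AMA1 (3D7) with his tag at 25 nM final met compounds first, then biotinylated RON2 peptide at 25 nM; detection used donor plus acceptor beads, 10 µg/mL apiece, read by AlphaScreen after 30 min at room temperature.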
Marburg entry inh – inhibitors of Marburg virus binding or cell entry; Marburg virus pseudotyped entry inhibition, cell reporter; Potency, µM (series often up to 37.8 µM), most hits filed as inhibitors; hit rate 1.8% among 300,000; AID 540276; calls by dose curve; tested in HEK293 cells
Lassa entry inh – inhibitors of Lassa virus binding or cell entry. Lassa virus pseudotype entry inhibition, cell reporter. Potency, µM (titrated, usually from 37.9 µM), actives largely listed as inhibitors. hit rate 1.2% among 300,000; calls by dose curve; tested in HEK293 cells; also: nearly all actives have a fitted effect of over 50% in size
Shiga inhibitor – Shiga toxin inhibition | Vero cells, Shiga toxin protein synthesis inhibition reporter | inhibition, % at 38.7 µM | hit rate 9.2% among 290,000; in the data active = inhibition mostly above about 28%, no sharp cut-off; inactive = mostly below about 43%
Cycloheximide cs – counter-screen hit for Shiga toxin inhibitors, cycloheximide; cell reporter, cycloheximide protein synthesis inhibition counterscreen; max response, %; hit rate 12% among 300,000; AID 2314; in the data active = max response mostly above about 13%, no sharp cut-off; inactive = mostly below about 14%; also: read at 38.3 µM for the half of the compounds with a filed dose
Of the large screens only hits and unclear results are named; the others gave an inactive call.

CC(Oc1ccc(Cl)cc1Cl)C(=O)Nc1ccc2oc(-c3ccncc3)nc2c1 (stereo unspecified)	Marburg entry inh 2.06µM, Lassa entry inh inconclusive
Cc1cc(-c2csc(N)n2)c(C)n1Cc1ccco1	Marburg entry inh inconclusive, Cycloheximide cs 36
CCOc1ccccc1NC(=O)c1cccc2ccccc12	none (no result: Shiga inhibitor)
O=P(O)(O)OC1[C@H](O)[C@H](OP(=O)(O)O)C(OP(=O)(O)O)[C@H](OP(=O)(O)O)[C@H]1O (stereo partly specified)	none (no result: AMA1 RON2 block, Marburg entry inh, Lassa entry inh)
CCOC(=O)Cn1c(=O)c(-c2cc(Br)ccc2N)nc2ccccc21	none (no result: Marburg entry inh, Lassa entry inh)
Cc1ccc(NC(=O)Cn2c(=O)n(CCC(=O)N3CCc4ccccc4C3)c(=O)c3ccccc32)cc1	none (no result: AMA1 RON2 block, Shiga inhibitor, Cycloheximide cs)
CCOc1ccccc1C(=O)N1CCc2cc(OC)c(OC)cc2C1COc1ccc(OC)cc1 (stereo unspecified)	none (no result: AMA1 RON2 block, Marburg entry inh, Shiga inhibitor, Cycloheximide cs)
O=C(NC(N1CCOCC1)C(Cl)(Cl)Cl)c1ccc(F)cc1 (stereo unspecified)	none (no result: Lassa entry inh)
C=CCNCC(=O)N1N=C(c2ccc3ccccc3c2)CC1c1ccc(OC)cc1 (stereo unspecified)	Marburg entry inh 8.9µM
COc1ccccc1C(=O)NC(=S)Nc1ccc(Cc2ccncc2)cc1	Shiga inhibitor 42, Cycloheximide cs 20 (no result: Marburg entry inh, Lassa entry inh)
O=C(Nc1ccc(Cl)cn1)c1ccc([N+](=O)[O-])o1	Marburg entry inh inconclusive, Lassa entry inh inconclusive, Shiga inhibitor 119, Cycloheximide cs 45
CCN(CC)S(=O)(=O)c1ccc(N2CCc3cc(OC)c(OC)cc3C2)nc1	Marburg entry inh inconclusive, Lassa entry inh inconclusive
C=C(C)C(=O)OC1(C(F)(F)F)Oc2cc(C)ccc2NC1=O (stereo unspecified)	Marburg entry inh inconclusive, Shiga inhibitor 93, Cycloheximide cs 56
Cc1ccc2nc(-c3ccccc3)cn2c1	Marburg entry inh 0.45µM, Lassa entry inh 0.32µM
CCOC(=O)c1c(C)oc2c1c(CN1CCN(CCO)CC1)c(O)c1ccccc12	Marburg entry inh inconclusive, Shiga inhibitor 118, Cycloheximide cs 36
Cc1ccc(/C=C/c2onc(C)c2S(=O)(=O)N2CCC(C(=O)N(CCC(C)C)Cc3ccco3)CC2)cc1	none (no result: AMA1 RON2 block, Marburg entry inh, Shiga inhibitor, Cycloheximide cs)
CC1=CC(C)(C)[N+](C)=CN1c1ccccc1	none
Cc1ccc(S(=O)(=O)Nc2cc3c4c(c2)CCC(=O)N4CCC3)cc1	Lassa entry inh inconclusive (no result: Shiga inhibitor, Cycloheximide cs)
Cc1ccc(C(=O)NNC(=S)NC(=O)COc2ccccc2)cc1	Marburg entry inh inconclusive
Cn1c(CN2CCOCC2)nnc1SCC(=O)NCCc1ccccc1	none
CCC1(CC)Nc2ccccc2C(=O)N1c1ccc(OC)cc1	Shiga inhibitor 36, Cycloheximide cs 33 (no result: Marburg entry inh, Lassa entry inh)
COc1cccc(C(=O)COC(=O)c2ccc(NC(C)=O)cc2)c1	Marburg entry inh inconclusive, Cycloheximide cs 16
Cc1cccc2c1[nH]c1nc(N/N=C\c3ccco3)nnc12	none (no result: AMA1 RON2 block, Lassa entry inh)
O=C(O)/C=C/C(=O)NNC(=O)c1ccc(Cl)cc1Cl	Shiga inhibitor 58, Cycloheximide cs 27
NC(=O)c1ccsc1NC(=O)COC(=O)Cc1cccc2ccccc12	Marburg entry inh 7.08µM
O=c1[nH]c2ccccc2nc1C(F)(F)F	none
Cc1ccc(N(CC(=O)Nc2ccc(-c3nc4ccc(C)cc4s3)cc2)S(C)(=O)=O)cc1	Marburg entry inh inconclusive, Shiga inhibitor 117, Cycloheximide cs 58
O=c1/c(=C/c2ccccn2)sc2nc3ccccc3n12	Marburg entry inh inconclusive, Shiga inhibitor 126, Cycloheximide cs 36
CCOC(=O)c1c(C)[nH]c(C(=O)C(Cc2ccccc2)N(C)C)c1C (stereo unspecified)	Marburg entry inh inconclusive, Cycloheximide cs 20
CCOc1ccccc1OCc1nn2c(COc3ccccc3)nnc2s1	none
Cc1ccc2oc(-c3cccc(NC(=O)C4CCCO4)c3)nc2c1 (stereo unspecified)	Shiga inhibitor 76, Cycloheximide cs 41
COC(=O)C(NS(N)(=O)=O)C(C)C (stereo unspecified)	none (no result: AMA1 RON2 block, Marburg entry inh, Lassa entry inh)
Cc1ccc(C(=Cc2ccc([N+](=O)[O-])cc2)C(=O)O)cc1	none (no result: Marburg entry inh, Lassa entry inh, Shiga inhibitor, Cycloheximide cs)
Cc1cc(C)c2nc(SCC(=O)Nc3cc(C)on3)c(C#N)cc2c1	none
COc1ccc2c(c1)C1=NN(/C(C)=C/C(C)=O)C(c3ccc(F)cc3)C1CC2 (stereo unspecified)	Shiga inhibitor 94, Cycloheximide cs 31
CCOC(=O)C1(Cc2ccccc2C)CCCN(C(=O)c2ccccn2)C1 (stereo unspecified)	Shiga inhibitor 71, Cycloheximide cs 40
Cc1ccc(Cl)cc1NC(=O)c1oc2ccc(S(=O)(=O)N(C)C3CCCCC3)cc2c1C	none (no result: AMA1 RON2 block, Marburg entry inh, Shiga inhibitor, Cycloheximide cs)
CC(C)(C)CCN1CCC(CN2CCNC(=O)C2=O)CC1	none (no result: Marburg entry inh, Lassa entry inh, Shiga inhibitor, Cycloheximide cs)
N#Cc1nc(COc2ccccc2)oc1N1CCCCC1	Shiga inhibitor 83, Cycloheximide cs 51 (no result: Marburg entry inh, Lassa entry inh)
O=C(N/N=C/c1ccccc1O)c1cccc2ccccc12	Cycloheximide cs 13 (no result: Marburg entry inh, Lassa entry inh)
Nn1c(SCc2cn3ccsc3n2)nnc1-c1ccncc1	none
CCOC(=O)C(=Cc1ccc(OCc2ccc([N+](=O)[O-])cc2)c(OC)c1)C(=O)OCC	Marburg entry inh inconclusive, Lassa entry inh inconclusive, Cycloheximide cs 43
CCc1ccc(OC(=O)/C=C/c2ccco2)cc1	Shiga inhibitor 30, Cycloheximide cs 33 (no result: Marburg entry inh, Lassa entry inh)
Cc1ccc(Nc2n[nH]c(C)c2[N+](=O)[O-])cc1	Shiga inhibitor 43, Cycloheximide cs 29
CCCC1=C(C(=O)OCC)C(/C=C/c2ccccc2)n2ncnc2N1 (stereo unspecified)	Marburg entry inh 9.2µM
CCOC(=O)NC(=S)Nc1cccc(C)n1	none (no result: Marburg entry inh, Lassa entry inh, Shiga inhibitor, Cycloheximide cs)
CCOC(=O)c1cn2nc(Oc3cccc(C(F)(F)F)c3)ccc2n1	none
Cc1ccc2nc(-c3ccc(O)cc3)oc2c1	Marburg entry inh 5.62µM, Lassa entry inh inconclusive, Cycloheximide cs 19.4
O=C(Oc1cccc(-n2cnnn2)c1)c1ccco1	none
CSCCC(NS(=O)(=O)c1ccc(C)cc1)C(=O)NC1CCCCCC1 (stereo unspecified)	none (no result: Shiga inhibitor, Cycloheximide cs)
Cc1c(-c2nc(N)nc(Nc3ccccc3)n2)oc2ccccc12	Marburg entry inh inconclusive, Lassa entry inh inconclusive, Shiga inhibitor 77.5, Cycloheximide cs 39.1
O=C(NC1CC1)C1CCN(c2nc3ccccc3s2)CC1	Marburg entry inh inconclusive, Shiga inhibitor 63, Cycloheximide cs 23
O=C(NC1CCCCC1)C1Cc2ccccc2CN1S(=O)(=O)c1ccc(F)cc1 (stereo unspecified)	none
O=C(Cn1nc(-c2ccccc2)c2ccccc2c1=O)Nc1ccccn1	Marburg entry inh inconclusive, Lassa entry inh inconclusive, Cycloheximide cs 45.9
Clc1ccc(SCc2csc(N3CCOCC3)n2)cc1	AMA1 RON2 block inconclusive, Shiga inhibitor 54, Cycloheximide cs 33
O=C1CCC2=C(O1)C(O)=C(O)CC2	none (no result: AMA1 RON2 block, Lassa entry inh, Shiga inhibitor, Cycloheximide cs)
